This is an account of results in PubChem BioAssay (NCATS).

Where “and” joins values, the source holds several entries; their conditions need not be identical. Identical values can stand only once. Results filed as inconclusive are left out. Unmarked numbers belong to inactive results. Calls come from the whole dose curve; as a rule, active = well fitted inhibition curve with a large enough effect; inconclusive = small, poorly fitted or top-dose-only effect; inactive = flat fitted curve, though single readings scatter.
% is set by controls: 0 for no effect and ±100 for the full control effect.

The experiment deals with KB-3-1. Nature of the experiment: Cytotoxic Profiling of Annotated Libraries Using Quantitative High-Throughput Screening (AID 1296008). Note: nearly all actives have a fitted effect of over 60% in size. Particulars: Five cell lines viability, CellTiter-Glo ATP luminescence, 48-72 h; max response: active compounds read low. The essentials: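 Compounds were pin-transferred onto cells and incubated 48 or 72 hr at 37 degree Celsius, 95% humidity. CellTiter-Glo was added, plates sat 10 min at room temperature, then ATP-coupled luminescence was imaged as the viability read-out.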
In general terms: In ATP-based viability assays light output follows the ATP content of the culture.
Turning to `C=C[C@H]1CN2CC[C@H]1C[C@H]2[C@H](OC(=O)OCC)c1ccnc2ccc(OC)cc12`, the max response was 4.99%.
On to `C/C(=C\c1csc(C)n1)[C@@H]1C[C@@H]2O[C@]2(C)CCC[C@H](C)[C@H](O)[C@@H](C)C(=O)C(C)(C)[C@@H](O)CC(=O)O1`, for which the max response is -86.7%.
The figure for `C=CCC1(C(C)CCC)C(=O)N=C(S)NC1=O` (stereo not given) is -6.22%; for `CC(C)CCC(=O)O[C@H]1CC[C@H]2[C@@H]3CCC4=CC(=O)CC[C@]4(C)[C@H]3CC[C@]12C` it is 19.3%.
In the case of `ClC=C(Cl)Cl` it was -14.2%; in that of `C[C@@H]([C@H](O)c1ccccc1)N(C)C`, 3.96%.
With `O=C(NCNC(=O)NC1C(=O)NC(=O)N1CO)NC1C(=O)NC(=O)N1CO` (stereo not given), the max response was 2.87%.
As for `C#CCN1CC(=O)N(COC(=O)C2C(C=C(C)C)C2(C)C)C1=O` (stereo not given), the max response is -3.38%.
For the molecule `Clc1ccc(C(Cn2ccnc2)OCc2csc3c(Cl)cccc23)c(Cl)c1` (stereo not given), the max response was -3.27%.
The figure for `CCCCCc1cc(O)c2c(c1)OC(C)(C)[C@@H]1CCC(C)=C[C@@H]21` is -12.3%; for `CCC(=O)O[C@@](Cc1ccccc1)(c1ccccc1)[C@@H](C)CN(C)C` it is -0.686%.
`CN(C)[C@H](Cc1ccccc1)c1ccccc1`: the max response was 1.61%.
As for `ClCC1CO1` (stereo not given), the max response is -11%.
`CCNC1(c2cccs2)CCCCC1=O` (stereo not given): the max response is -6.94%.
In the case of `COc1ccc2c3c1O[C@H]1C(=O)CC[C@H]4[C@@H](C2)N(C)CC[C@]314` it was 8.34%.
The figure for `CCOc1ccc2c3c1O[C@H]1[C@@H](O)C=C[C@H]4[C@@H](C2)N(C)CC[C@@]341` is -8.27%.
Consider `C=CCN=C=S`, for which the max response was -2.35%.
The figure for `C[N+]1([O-])[C@@H]2CC[C@H]1CC(OC(=O)C(CO)c1ccccc1)C2` (stereo not given in full) is -12.1% and -9.46%; for `CC(C)(O)[C@@H]1[C@H]2OC(=O)[C@@H]1[C@]1(O)C[C@H]3O[C@]34C(=O)O[C@H]2[C@]14C` it is 0.436% and -3.57%; for `OC[C@@H](O)[C@H]1O[C@@H]2O[C@H](C(Cl)(Cl)Cl)O[C@@H]2[C@H]1O` it is 3.48%.
The figure for `O=C1CN=C(c2ccccc2)c2cc(Cl)ccc2N1CC1CC1` is 1.41%; for `CN1[C@@H]2CC[C@H]1CC(OC1c3ccccc3CCc3ccccc31)C2` (stereo not given in full) it is 1.95%.
Regarding `CCC1(c2ccccc2)C(=O)NC(=O)N(C)C1=O` (stereo not given), the max response is -7.5%.
In the case of `C[C@H]1CC[C@@H]2[C@@H](C)[C@H]3[C@H](C[C@H]4[C@@H]5CC=C6CC(O[C@@H]7O[C@H](CO)[C@H](O)[C@H](O[C@@H]8O[C@H](CO)[C@@H](O)[C@H](O)[C@H]8O)[C@H]7O[C@H]7O[C@@H](C)[C@H](O)[C@@H](O)[C@H]7O)CC[C@]6(C)[C@H]5CC[C@]34C)N2C1` (stereo not given in full) it was 48.6%; in that of `CC(C)(C)c1cc(O)ccc1O`, 3.78% and 3.98%; in that of `CCC1(CC)C(=O)NC(=O)N(C)C1=O`, -2.91%.
In the case of `C[C@]12C[C@H]3S[C@H]3C[C@@H]1CC[C@@H]1[C@@H]2CC[C@]2(C)[C@@H](O)CC[C@@H]12` it was 5.47%.
In the case of `CCC1C(C)=NN=C(c2ccc(OC)c(OC)c2)c2cc(OC)c(OC)cc21` (stereo not given) it was 11.4%.
As to `O=S(=O)(O)c1cc(O)ccc1O`, the max response is 6.29%.
In the case of `Oc1ccc2c3c1O[C@H]1[C@@H](O)CC[C@@]4(O)[C@@H](C2)N(CC2CCC2)CC[C@]314` it was 4.11%.
With `C[N+]1(C)[C@@H]2CC[C@H]1CC(OC(=O)c1c[nH]c3ccccc13)C2` (stereo not given in full), the max response is -6.15%.
The figure for `CC[N+](C)(CC)CCOC(=O)C(O)(c1ccccc1)c1ccccc1` is -0.181%.
Take `C[C@]12CC[C@H]3[C@@H](CCC4=C(Cl)C(=O)CC[C@@]43C)[C@@H]1CC[C@@H]2O`: the max response is 3.69%.
`CCCCNCC(O)c1ccc(O)cc1` (stereo not given): the max response was 13.7%.
The figure for `C[C@@H](Cc1ccccc1)NCCC(c1ccccc1)c1ccccc1` is -4.5%.
